Results on 43 compounds are retold here after PubChem BioAssay AID1347072 (National Center for Advancing Translational Sciences (NCATS), 2019).

Screen size: about 44,000 compounds; fewer than 10 were called active. Another 2% or so got no clear call; they are omitted. Calls come from the whole dose curve; as a rule, active = well fitted curve in the direction sought with a large enough effect; inconclusive = small, poorly fitted or top-dose-only effect, or another doubt; inactive = no such curve, though single readings can be large or run the other way. A selection follows.

For this assay, the target named is Galactokinase (Homo sapiens) (UniProt P51570). The assay is described as follows: qHTS Assay for Inhibitors of Human Galactokinase (GALK): NCGC Sytravon Library Screen. The settings on record: recombinant GALK, Kinase-Glo ATP luminescence, 1 h; series mostly up to 57.5 µM. An excerpt: Inherited deficiency of galactose-1-phosphate uridyltransferase (GALT) can result in a potentially lethal disorder called Classic Galactosemia (OMIM 230400). Several lines of evidence indicate that an elevated level of galactose-1-phosphate (gal-1-p), the product of galactokinase (GALK), is a major, if not sole, pathogenic mechanism in patients with classic galactosemia. Therefore, finding inhibitors of GALK is a potential novel therapy for this inherent metabolic disease and is the long term goal of this project. This screen is run against the NCGC Sytravon compound library collection. GALK (provided by Kent Lai) was assayed using ATP and D-(+)-Galactose (Sigma-Aldrich cat# G0750) as substrates. Promega Kinase-Glo Plus technology was used to detect kinase activity. Reactions with and without GALK were used as negative and positive controls together with Protein Tyrosine Phosphatase CD45 inhibitor (EMD Bioscience cat# 540215) which is shown to inhibit GALK activity. Decrease in activity corresponds to inhibition of the enzyme is the desired outcome for this assay. NIH Molecular Libraries Probe Production Network [MLPCN] NIH Chemical Genomics Center [NCGC] Grant: R03 MH085689-01 PI Name: Kent Lai Ph.D., University of Utah
Sequence of Galactokinase (Homo sapiens) (P51570 whole entry, looked up): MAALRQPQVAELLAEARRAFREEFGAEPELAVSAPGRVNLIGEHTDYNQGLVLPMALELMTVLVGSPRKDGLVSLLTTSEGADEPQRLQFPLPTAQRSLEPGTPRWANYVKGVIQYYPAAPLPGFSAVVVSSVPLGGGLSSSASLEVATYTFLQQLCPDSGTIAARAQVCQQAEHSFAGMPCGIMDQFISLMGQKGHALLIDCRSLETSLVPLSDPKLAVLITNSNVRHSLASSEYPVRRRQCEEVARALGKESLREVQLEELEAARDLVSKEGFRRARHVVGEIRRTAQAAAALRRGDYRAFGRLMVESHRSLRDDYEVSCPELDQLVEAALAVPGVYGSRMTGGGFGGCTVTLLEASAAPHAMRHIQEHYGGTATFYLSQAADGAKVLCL
NCGC Assay Protocol Summary: Three uL/well of ATP-buffer solution (35 uM ATP, 20mM HEPES pH8.0, 5 mM MgCl2, 60 mM NaCl, 1 mM DTT, 0.01% BSA final concentration) was dispensed into 1536-well, assay plates (Greiner, solid white medium-binding plates) with Aurora Discovery BioRAPTR Flying Reagent Dispenser (FRD; Beckton-Dickenson). Compound solution (23 nL) was transferred to the assay plate using the Kalypsys 1536-pin tool. One uL/well GALK-galactose solution (5 nM GALK, 100 uM galactose, 20 mM HEPES pH8.0, 5 mM MgCl2, 60 mM NaCl, 1 mM DTT, 0.01% BSA final concentration) was then added using the FRD yielding a total kinase reaction volume of 4 uL/ well. After 1 hour of room temperature incubation, 4 uL Kinase-Glo Plus reagent was added for a final assay volume of 8 uL/ well. Luminescence was detected with the ViewLux plate reader (Perkin Elmer, Waltham, MA) after 10 min incubation using a 1 sec exposure time and 2x binning.
In general terms: qHTS replaces the single test concentration by a dilution series.
As to `COC(=O)c1cnc(N2CCN(c3ccccc3OC)CC2)c2ccccc12`, the outcome was inactive.
As to `CN1c2ccc(Cl)cc2-c2nc(SCC(=O)Nc3cc(F)ccc3F)ncc2S1(=O)=O`, the outcome was inactive.
Then `COc1ccc(Nc2cc(C(=O)NCCCN(C)c3ccccc3)c3ccccc3n2)c(OC)c1`, with “inactive”; and `COc1cccc(CNC(=O)C(=O)NCC(c2cccs2)S(=O)(=O)c2ccccc2)c1` (stereo not drawn), with “inactive”; and `Cc1cccc(-n2ncc(C(=O)N3CCN(c4ccc(Cl)cc4)CC3)c2C2CCN(C(=O)OC(C)(C)C)CC2)c1`, with “inactive”.
As for `COc1ccc(NC(=O)CCNS(=O)(=O)c2ccc3c(c2)CCCC(=O)N3)cc1Cl`, the entry is “inactive”.
Then `Cc1cccc(N(C)C(=O)c2cc(S(=O)(=O)N3CCCCC3)c[nH]2)c1`, with “inactive”; and `CCOC(=O)c1c(SCC(=O)Nc2cccc(C)c2C)nc(=O)[nH]c1C`, with “inactive”.
Consider `CCc1ccc(NC(=O)C2CCCN2S(=O)(=O)c2ccc3nc(-c4ccccc4)[nH]c3c2)cc1` (stereo not drawn), for which the result was inactive.
Then `COC(=O)c1scc(-c2ccccc2)c1S(=O)(=O)Nc1ccccc1`, with “inactive”.
As for `CC1CCN(S(=O)(=O)c2ccc3c(c2)N(CC(=O)NCc2ccccc2Cl)C(=O)CO3)CC1`, the entry is “inactive”.
Then `COc1ccc(N2CCN(C3=NS(=O)(=O)C(c4cccc(Br)c4)=C3C)CC2)cc1`, with “inactive”; and `CCOc1ccc(CNC(=O)CCc2c(C)nn(-c3ccc(N4CCCCC4)nn3)c2C)cc1`, with “inactive”; and `COc1ccc(OC)c(-c2nc(C(N)=O)c3c(n2)n(-c2ccc4c(c2)OCO4)c(=O)n3C)c1`, with “inactive”.
On to `O=C(NCc1ccc(F)cc1)c1ccc2nc(N3CCCCC3)sc2c1`, for which the outcome was inactive.
Then `COc1cc(OC)c(C2C=C(C(=O)O)Nc3ncnn32)cc1OC` (stereo not drawn), with “inactive”.
Then `CCOc1cc(/C=C(\C#N)C(=O)Nc2ccccc2C)ccc1OCc1cc(=O)n2nc(CC)sc2n1`, with “inactive”; and `O=C(Nc1ccc2nc(SCCOc3ccccc3Cl)sc2c1)c1ccco1`, with “inactive”; and `Cc1ccc(-c2nnc(SCC(=O)NCc3ccccc3)nc2-c2ccc(C)cc2)cc1`, with “inactive”.
Then `COc1cc(NC(=O)Cn2c(=O)n(Cc3ccco3)c(=O)c3oc4ccccc4c32)cc(OC)c1`, with “inactive”.
As to `Cc1ccccc1CN1CCC(CNC(=O)c2cc3ccc4cccnc4c3[nH]2)CC1`, the result was inactive.
As for `Cc1cc(C)c2oc(C(=O)Nc3ccc(S(=O)(=O)N(C)c4ccccc4)cc3)cc(=O)c2c1`, the entry is “inactive”; as for `Cc1ccc(-c2nc(CS(=O)(=O)CC(=O)NCc3ccccc3Cl)c(C)o2)cc1`, “inactive”.
As for `CC(=O)c1ccc(NC(c2ccc(F)cc2)c2nnc(-c3ccccc3)o2)cc1` (stereo not drawn), the entry is “inactive”; as for `CCOc1ccc(CNC(=O)CCC(=O)N2CCSc3ccccc32)cc1`, “inactive”.
Then `COCCNC(=O)c1ccc2c(c1)N(Cc1cccc(Cl)c1)C(=O)c1ccccc1S2(=O)=O`, with “inactive”.
Take `COc1cc(NS(=O)(=O)c2ccc3c(c2)OCC(C(=O)N2CCCC2)O3)cc(OC)c1` (stereo not drawn): the result was inactive.
Then `CCN(CC)C(=O)CSc1nc2cc3c(cc2c(=O)n1CCCC(=O)NCc1ccc2c(c1)OCO2)OCO3`, with “inactive”; and `Cc1oc2c(c1C(=O)Nc1ccc(F)c(F)c1)C1=NCCN1C=N2`, with “inactive”.
Then `O=C(NCC(c1cccnc1)N1CCc2ccccc21)c1cccc(C(F)(F)F)c1` (stereo not drawn), with “inactive”.
Then `O=C(CN1c2ccccc2S(=O)(=O)c2ccccc21)Nc1cccc(C(F)(F)F)c1`, with “inactive”.
As for `COc1ccc(NC(=O)CSC2=Nc3ccccc3C3=NC(CC(=O)NCc4ccccc4OC)C(=O)N23)cc1Cl` (stereo not drawn), the result was inactive.
Then `CCN(CC)CCNC(=O)c1cc2c(=O)oc3ccc(C)cc3c2s1`, with “inactive”; and `CCOC(=O)c1cc(-c2ccccc2)n(CCC(=O)Nc2ccccc2CC)c1C`, with “inactive”.
On to `COC(=O)c1sc2ncccc2c1-n1c(C)ccc1C`, for which the outcome was inactive.
For `Cc1ccc2nc(/C(C#N)=C/c3ccccc3F)[nH]c2c1`, the result was inactive.
As for `COCCCNC(=O)C1CCC(CNS(=O)(=O)c2ccc(OC)cc2)CC1` (stereo not drawn), the entry is “inactive”.
As for `CCOC(=O)c1c(C)oc2nc(C)nc(N3CCN(c4ccc(OC)cc4)CC3)c12`, the entry is “inactive”; as for `NS(=O)(=O)c1ccc(CCNC(=O)CCCCCn2c(=O)[nH]c3ccccc3c2=O)cc1`, “inactive”.
For `COc1ccc(S(=O)(=O)Nc2cc3c(C(=O)OC(C)C)c(C)oc3c3ccccc23)cc1`, the result was inactive.
As for `COc1ccc(C(=O)CSc2c(C(C)C)cnc3c2c(=O)n(C)c(=O)n3C)cc1`, the entry is “inactive”; as for `NS(=O)(=O)c1ccc2nc(NC(=O)COc3ccccc3)sc2c1`, “inactive”.
As for `Cc1ccccc1C(=O)N(Cc1ccc(N(C)C)cc1)CC1CCCO1` (stereo not drawn), the entry is “inactive”.
